Assay results published in the supplement of paper PMC5641865, “A screen for kinase inhibitors identifies antimicrobial imidazopyridine aminofurazans as specific inhibitors of the Listeria monocytogenes PASTA kinase PrkA” (The Journal of Biological Chemistry, 2017).
± gives the standard deviation of the averaged measurements.

test system: Listeria monocytogenes 10403S; assay: growth inhibition relative to ceftriaxone-alone control; higher = stronger potentiation of ceftriaxone growth inhibition; conditions: 10 µM; ceftriaxone 1 ug/ml; 12 h
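Also: End-point A600 read in BHI broth at 37 °C with 2% DMSO, inhibition computed as (1 − OD with compound plus ceftriaxone ÷ OD with ceftriaxone only) × 100.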

SMILES	growth inhibition [%]
O=C1NC(=O)/C(=C\c2ccc3nccnc3c2)S1	13.5 ± 10
O=C(NCC1CC1)c1ccc(-c2cccc(C(=O)NC3CC3)c2)cc1	-0.0355 ± 1.1
CC(C)CC(=O)Nc1n[nH]c2c1CN(C(=O)C1CCN(C)CC1)C2(C)C	-44.3 ± 75
Oc1c2ccccc2c2c3c(cccc13)N=N2	10.4 ± 10
Nc1ccc(C(=O)Nc2cccc(-c3nc(N4CCOCC4)c4oc5ncccc5c4n3)c2)cn1	31.1 ± 1.6
CNC(=O)c1cncc(/C=C/c2c(C)cccc2C)c1	-1.2 ± 3.7
c1ccc2c(-c3cnn4cc(-c5ccc(N6CCNCC6)cc5)cnc34)ccnc2c1	24.6 ± 12
COc1cccc(-c2c[nH]c3c(N/N=C/c4ccncc4)ncnc23)c1	-10.6 ± 14
O=C1NC(=O)/C(=C/c2ccc3c(c2)OC(F)(F)O3)S1	41.2 ± 7.3
CNC(=O)c1cncc(/C=C/c2c(Cl)cccc2Cl)c1	-4.82 ± 4.5
Nc1nccc(-c2c(-c3ccc(F)cc3)nn3cc(C(F)(F)F)ccc23)n1	-7.97 ± 19
Oc1ccc(-c2nc(-c3ccc(F)cc3)c(-c3ccncc3)[nH]2)cc1	23.7 ± 32
Cc1ccc(NC(=O)c2cccc(C(C)(C)C#N)c2)cc1Nc1ccc2ncn(C)c(=O)c2c1	47.4 ± 11
O=C(Nc1n[nH]c2cc(-c3ccccc3)ccc12)C1CC1	4.09 ± 0.32
CCn1c(-c2nonc2N)nc2c(C#CC(C)(C)O)ncc(OC[C@H]3CCCNC3)c21	98.398 ± 0.078
Cc1cc(O)cc(C)c1/C=C/c1cncc(C(N)=O)c1	-0.223 ± 2.4
COc1c(C(N)=O)cc(-c2ccc(Cl)cc2)cc1-c1ccc(S(N)(=O)=O)cc1	1.37 ± 1.2
COc1cccc2cc(-c3nc([C@H]4CC[C@H](C(=O)O)CC4)n4ncnc(N)c34)[nH]c12	16.8 ± 14
Cn1c(-c2nonc2N)nc2cnccc21	-5.76 ± 4.5

SMILES	growth inhibition [%]
CC1(COc2ccc3c(c2)ncn3-c2ccc3cccc(N4CCC(N)CC4)c3n2)COC1	32 ± 14
COc1cc(N2CCC(N3CCN(C)CC3)CC2)ccc1Nc1ncc(Cl)c(Nc2ccccc2S(=O)(=O)C(C)C)n1	79.1 ± 24
C[C@@H](N)[C@H]1CC[C@H](C(=O)Nc2ccncc2)CC1	24.6 ± 17
COc1ccc(-c2cc3c(N)ncnc3o2)cc1	-3.61 ± 1.9
C=CC(=O)Nc1cccc(Oc2nc(Nc3ccc(N4CCN(C)CC4)cc3OC)ncc2Cl)c1	-1.74 ± 9.7
COc1ccc(-c2ccc3c(NC(=O)C4CC4)n[nH]c3n2)cc1	-7.27 ± 8.3
NS(=O)(=O)c1ccc(N/N=C2\C(=O)Nc3cccc(CCc4ccncc4)c32)cc1	-4.56 ± 8.2
Fc1ccc(-c2nn3ccccc3c2-c2ccncc2)cc1	20.7 ± 8.6
Cc1[nH]nc2ccc(-c3cncc(OC[C@@H](N)Cc4ccccc4)c3)cc12	76.8 ± 16
CCc1cc(Nc2nccc(-c3c(-c4ccc(OC)c(C(=O)Nc5c(F)cccc5F)c4)nc4ccccn34)n2)c(OC)cc1N1CCC(N2CCN(S(C)(=O)=O)CC2)CC1	24.5 ± 8
COc1cc(Nc2ncc3c(n2)-c2ccc(Cl)cc2C(c2c(F)cccc2OC)=NC3)ccc1C(=O)O	43 ± 37
COc1cccc(/C=N/Nc2ncnc3c2cnn3-c2cccc(OC)c2)c1	-3.29 ± 11
CC[C@@H]1C(=O)N(C)c2cnc(Nc3ccc(C(=O)NC4CCN(C)CC4)cc3OC)nc2N1C1CCCC1	41.8 ± 45
O=C(c1ccc(/C=C/c2n[nH]c3ccccc23)cc1)N1CCNCC1	7.15 ± 1.2
COC(=O)Nc1nc2ccc(S(=O)(=O)c3ccc(NC(=O)Nc4cc(C(F)(F)F)ccc4F)cc3)cc2[nH]1	-13.3 ± 8.2
O=C(Nc1cccc(Nc2ncc(Br)c(NCCc3cnc[nH]3)n2)c1)N1CCCC1	9.34 ± 13
CC(C)n1nc(-c2cc3cc(O)ccc3[nH]2)c2c(N)ncnc21	16.2 ± 10
OCCn1cc(-c2cnc3nnn(Cc4ccc5ncccc5c4)c3n2)cn1	22.9 ± 24
FC(F)(F)c1ccc(Nc2nc3ccc(Oc4ccnc(-c5ncc(C(F)(F)F)[nH]5)c4)cc3[nH]2)cc1 [Raf265 Derivative]	49.3 ± 21
